Screening data: PubChem, National Center for Advancing Translational Sciences (NCATS)
Lamin A splicing: changes lamin A minigene splicing in HeLa cells. AID 1487. HeLa LMNA splicing GFP/RFP minigene ratio, 48 h. 200,000 compounds, 0.01% hits. Potency, µM (highest dose often 46.1 µM), usual class: inhibitors; active means well fitted inhibition curve with a large enough effect in the signal ratio, with a control signal flat, not every such curve was filed as active; inconclusive means small, poorly fitted or top-dose-only effect, or effect the other way, or a change in a side signal; the % refers to the signal ratio
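S3 HeLa stable clones carrying a lamin A-EGFP splicing minigene plus DsRed2 were seeded at 600 cells/well in Opti-MEM with 2% FBS, pin-dosed and incubated 48 h at 37°C. Acumen cytometry (488 nm) gave the GFP/RFP total-intensity ratio.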
HTT cytoprotect: protects HTT-Q103 PC12 cells, measured by ATP. 230,000 compounds, 0.14% hits. Potency, µM (series often up to 56.4 µM), hits mostly activators. PC12 HTT-Q103 induced, cytoprotection, ATP luminescence, 40 h; active means well fitted curve in the direction sought with a large enough effect; inconclusive means small, poorly fitted or top-dose-only effect, or another doubt; inactive means no such curve, though single readings can be large; an effect the other way counts as inactive or inconclusive; further: nearly all actives have a fitted effect of over 45% in size
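Huntington model: PC12 line, ecdysone-inducible HTTQ103 exon1–GFP, tebufenozide 100 nM. Test articles in a dose series. Endpoint luminescence from cellular ATP.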
KDM4E inh: JMJD2E (human) inhibition | AID 2147 | 230,000 compounds, 1.6% hits | JMJD2E catalytic domain, FDH-coupled NADH fluorescence (FDH is formaldehyde dehydrogenase) | Potency, µM (titrated, usually from 57.1 µM), most hits filed as inhibitors; further: nearly all actives have a fitted effect of over 50% in size
HPGD inh: inhibitors of human 15-hydroxyprostaglandin dehydrogenase (HPGD); P15428; purified HPGD, NADH fluorescence kinetic, PGE2 substrate; Potency, µM, hits mostly inhibitors; 150,000 compounds, 4.3% hits
Target sequence (P15428 whole entry, looked up): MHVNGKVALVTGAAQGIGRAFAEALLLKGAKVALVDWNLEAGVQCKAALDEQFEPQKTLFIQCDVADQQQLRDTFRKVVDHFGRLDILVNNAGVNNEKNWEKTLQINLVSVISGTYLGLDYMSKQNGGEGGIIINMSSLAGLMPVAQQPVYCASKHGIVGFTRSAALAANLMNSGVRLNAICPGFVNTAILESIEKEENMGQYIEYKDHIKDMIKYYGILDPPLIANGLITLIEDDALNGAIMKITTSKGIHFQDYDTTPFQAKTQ
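20 nM HPGD preincubated 15 min at room temperature with compound in 50 mM Tris-HCl pH 8, 0.01% Tween 20. Started with 1 mM NAD+ and 30 uM prostaglandin E2; NADH fluorescence (360/450 nm) read 5 times over 30-s intervals, last minus first.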
ALDH1A1 block: inhibitors of human aldehyde dehydrogenase 1A1 | P00352 | Purified ALDH1A1, NADH fluorescence, propionaldehyde substrate | Potency, µM (series often up to 75.3 µM), most hits filed as inhibitors | 220,000 compounds, 7.3% hits | AID 1030
Target sequence (P00352 whole entry, looked up): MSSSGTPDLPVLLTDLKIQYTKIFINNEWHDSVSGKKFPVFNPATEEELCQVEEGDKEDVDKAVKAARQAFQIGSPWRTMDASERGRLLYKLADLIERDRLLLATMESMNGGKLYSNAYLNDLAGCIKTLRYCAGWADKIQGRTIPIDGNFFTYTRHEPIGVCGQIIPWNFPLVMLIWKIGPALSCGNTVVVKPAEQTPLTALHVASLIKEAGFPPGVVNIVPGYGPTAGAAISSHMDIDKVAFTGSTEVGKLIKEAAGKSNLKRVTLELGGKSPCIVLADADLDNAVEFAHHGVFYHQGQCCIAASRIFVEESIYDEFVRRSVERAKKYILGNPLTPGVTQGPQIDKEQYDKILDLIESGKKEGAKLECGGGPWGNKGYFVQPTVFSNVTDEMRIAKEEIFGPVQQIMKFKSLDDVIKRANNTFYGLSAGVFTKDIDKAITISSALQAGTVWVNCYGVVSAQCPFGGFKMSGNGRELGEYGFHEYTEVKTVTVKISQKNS
HttQ103 aggreg: inhibitors of mutant huntingtin aggregate formation in PC12 cells; PC12 HttQ103-GFP aggregates, Acumen cytometry, 40 h; Potency, µM (titrated, usually from 46.1 µM), usual class: inhibitors; 220,000 compounds, 1.1% hits; active means well fitted curve in the direction sought with a large enough effect; inconclusive means small, poorly fitted or top-dose-only effect, or another doubt; inactive means no such curve, though single readings can be large; an effect the other way counts as inactive or inconclusive; further: nearly all actives have a fitted effect of over 60% in size
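Huntingtin Q103 exon 1–GFP aggregates in induced PC12 cells (100 nM tebufenozide) were quantified by cytometry from lysates, with compounds dosed in titration.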
Hits are given with their value; – = inactive; ? = inconclusive; · = not tested or not shown; ! = not active in a repeat; [ ] = remark or other dose. This is a sample that favours compounds with a hit; in the whole collection about 9.2% have one here. Unless noted, the call rests on the fitted dose curve; in most records, active means well fitted inhibition curve with a large enough effect (not every such curve was filed as active); inconclusive means small, poorly fitted or top-dose-only effect, or another doubt; inactive means no such curve, though single readings can be large or run the other way.

SMILES	Lamin A splicing	HTT cytoprotect	KDM4E inh	HPGD inh	ALDH1A1 block	HttQ103 aggreg
N=C(N)SCCON1C(=O)c2ccccc2C1=O	·	–[10 µM]	·	–	–[13.5 µM]	·
CC(=O)Nc1cccc(-c2csc(NCc3ccco3)n2)c1	–	–	?	–	13µM	–
O=C(O)c1ccc(C(=O)c2ccc3c(c2)C(=O)N(Cc2ccco2)C3=O)cc1	–	–	–	8.91µM	11.2µM	–
COc1ccc(O[C@H]2C=C[C@@H](c3ccccc3)O[C@@H]2CO/N=C(\C)CCN2CCc3nc(-c4ccccc4)c(-c4ccccc4)cc3C2)cc1	?	?	?	–	–[13.5 µM]	–
COc1cc(CSc2nnnn2-c2ccc(C)cc2)cc(OC)c1OC	?	–[0.074 µM]	–	–	?	2.51µM
S=c1[nH]nc(-c2ccccn2)n1/N=C/c1ccccc1	–	·	?	?	–	–
OC[C@@H]1O[C@](CO)(O[C@H]2O[C@H](CO)[C@@H](O)[C@H](O)[C@H]2O)[C@H](O)[C@H]1O	·	–	·	·	·	–
Cc1noc(C)c1C(=O)N1CCC[C@@]2(CCN(C(=O)NC(C)C)C2)C1	·	–	·	–	–	·
O=C(CSc1nnc2ccc3ccccc3n12)Nc1ccccc1Cl	–	·	·	·	·	·
CCC(=O)N1CCc2cc(S(=O)(=O)CCC(=O)NCc3ccco3)ccc21	·	–	–	·	–	–
N=C1S/C(=C\c2ccccc2F)C(=O)N1c1ccc(F)cc1	–	–[10 µM]	–	–	–	–
COc1ccc(C)cc1-n1nnnc1SCC1CCCO1 (stereo unspecified)	–	–	–	–	12.6µM	–
COc1ccc2c(=O)cc(-c3ccccc3F)oc2c1	·	–[10 µM]	?	·	?	–[9.22 µM]
CC1Cc2ccccc2N1C(=O)CSc1nnc(-c2ccccc2Cl)o1 (stereo unspecified)	–	·	·	·	·	·
CC(C)c1ccc2[nH]c3nc(SCC(=O)N4CCOCC4)nnc3c2c1	·	–	–	·	?	–
NC(=S)N1OC[C@@H]2COc3ccc4ccccc4c3[C@@H]21	·	–	–	·	12.6µM	?
COc1cccc([C@@H]2Oc3ccc(Br)cc3C[C@H]2OC(=O)NS(=O)(=O)c2ccc(F)cc2)c1	·	–	?	–	–	·
COc1cc(CNc2ccc(N3CCN(C(C)=O)CC3)cc2)ccc1OCc1ccccc1	–	–[10 µM]	15.8µM	·	17.8µM	–[9.22 µM]
CCOC(=O)c1sc2nc(NC(=O)C(C)(C)C)sc2c1C	?	–	?	?	?	35µM
Oc1ccc2ccccc2c1C=Nc1ccc(N2CCOCC2)cc1	–	–	?	20µM	4.5µM	?
CCc1ccc(C2CC(=O)N3CN(c4ccccc4)CSC3=C2C#N)cc1 (stereo unspecified)	–	–	?	7.94µM	10µM	–
C[C@@H]1NC(=O)[C@@H](C)COC(=O)[C@H](C)NC(=O)[C@@H](C)COC1=O	·	–[10 µM]	·	·	–[13.5 µM]	·
CC(Oc1ccccc1)C(=O)Nc1ccccc1C(=O)OCc1cc(=O)n2nc(C3CC3)sc2n1 (stereo unspecified)	–	·	·	·	·	·
O=C(Nc1ccccc1N1CCOCC1)c1ccccc1NS(=O)(=O)c1ccc(F)cc1	–	–	–	–	–	?
CCCCCCn1c2c(c(=N)c3c1CCC3)CCC2	?	–[0.074 µM]	–	–	?	1.78µM
SMILES	Lamin A splicing	HTT cytoprotect	KDM4E inh	HPGD inh	ALDH1A1 block	HttQ103 aggreg
Cc1noc(NS(=O)(=O)c2ccc(N/C=C\C(=O)c3cccc4ccccc34)cc2)c1C	·	–	–	·	4µM	–
C=CCOC(=O)NC(c1ccc(F)c(F)c1)C(C(C)=O)C(=O)OC (stereo unspecified)	·	–	–	–	–	·
COc1ccc(CCN2C(=O)CC(N3CCOCC3)C2=O)cc1 (stereo unspecified)	–	1.26µM	–	–	–	–
COc1ccc(CCNC(=O)CC2SC(=NCc3ccccc3)NC2=O)cc1 (stereo unspecified)	·	–	–	·	32µM	–
CCOCCn1c(SCc2ccc(F)cc2)nc2c1c(=O)[nH]c(=O)n2C	–	–	–	–	–	–
CCOc1ccccc1N1CCN(c2nc(N)c(C#N)c(CC#N)c2C#N)CC1	–	–	?	–	20µM	–
COc1cccc(NC(=O)CSC2=Nc3ccccc3C3=NC(CCC(=O)NCCc4ccccc4)C(=O)N23)c1 (stereo unspecified)	–	·	·	·	·	·
O=C(c1cccnc1)N1CCc2ccccc2C1	–	–	–	32µM	–	–
CCCCNC(=O)c1ccc2c(c1)ncn2C1CCCC1	–	–	–	8.9µM	–	–
Cn1c(SCC(=O)N2CCCc3ccccc32)nnc1-c1ccco1	–	–[10 µM]	–	·	–	?
O=S(=O)(Nc1nnc(-c2ccccc2)s1)c1ccc(Cl)cc1	?	–	–	–	–	35.5µM
c1ccc(C2=Nc3ccccc3SC2c2nc3ccccc3[nH]2)cc1 (stereo unspecified)	?	–	?	35µM	?	–
Cc1cc(-n2c(C)cc(C(=O)CSc3ncnc4ccccc34)c2C)no1	?	–	–	–	–	1.78µM
CC(=O)NS(=O)(=O)c1ccc(NC(=O)c2oc3c(Cl)cccc3c2C)cc1	·	–[10 µM]	–	·	·	–[9.22 µM]
Cc1cnc(C(=O)Nc2ccc(C(=O)N(C)C3CCCCC3)cc2)cn1	–	–	–	13µM	–	–
Cc1cccc(-n2c(-c3ccco3)n[nH]c2=S)c1	–	·	?	–	–	–
Cc1ccc(-n2c(O)c(/C=N/NC(=O)C3COc4ccccc4O3)c3ccccc3c2=O)cc1 (stereo unspecified)	–	·	?	–	?	?
COC(=O)C1C(c2ccc(N(C)C)cc2)C(C(=O)OC)S(=O)(=O)CS1(=O)=O (stereo unspecified)	·	–	–	·	10µM	–[9.22 µM]
CC(C)NC(=O)/C(=C/c1cn(-c2ccccc2)nc1-c1cccc([N+](=O)[O-])c1)NC(=O)c1ccccc1	–	·	–	–	14µM	–
O=C(NCC(c1ccc2c(c1)OCO2)N1CCOCC1)C(=O)Nc1ccccc1 (stereo unspecified)	–	·	·	·	·	·
CCOc1cc(/C=C2\SC(=O)N(CC(=O)Nc3ccccc3F)C2=O)cc([N+](=O)[O-])c1O	–	–[10 µM]	–	·	?	–[9.22 µM]
C=CCN(C(=O)CSc1nc2[nH]ncc2c(=O)n1-c1ccccc1OC)c1ccccc1	?	–[0.074 µM]	–	–	12.6µM	–
Cc1noc(C)c1-c1ccc2ncnc(N3CCOCC3)c2c1	10µM	–	·	·	–	·
CCO[C@H](c1cc(OC)cc([N+](=O)[O-])c1OC)[C@H](C)/C=C\CC(=O)OC	·	?	·	·	–[13.5 µM]	·
O=c1c(-c2cc(F)cc(F)c2)nc2cnc(Oc3ccccc3)nc2n1C1CC1	·	–	·	–	?	·
CCCCCCCC1=CC2=CC(=O)C(C)(OC(C)=O)C(=O)C2=CN1CCc1ccccc1 (stereo unspecified)	?	–[10 µM]	–	–	–	–
